This is part of a sample that, as a whole, favours compounds with a hit. Of some 83,000 tested, about 20% had one in any assay.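 Interpretation: 100, growth as untreated; towards 0, rising growth inhibition; 0, no net growth; 0 to -100, cell death. Compounds scoring below 10 were considered active.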 A number with no mark means an inactive call. The source made the active and inactive calls.

Drawing on PubChem BioAssay (NCI), this text covers growth for 18 compounds.

Some test systems named below: RPMI-8226 leukemia; OVCAR-8 ovarian; OVCAR-5 ovarian; OVCAR-4 ovarian; IGROV1 ovarian; OVCAR-3 ovarian; HS 578T breast; NCI/ADR-RES ovarian; T-47D breast.
What all share (test): NCI-60 one-dose screen, 48 h (100 = growth as untreated, 0 = no growth, -100 = all killed)
Conditions in all cases: 10 µM unless noted

Consider `Cc1ccc(C2CC(c3ccc(Nc4nc(NCCO)nc(Nc5ccc(Cl)cc5)n4)cc3)=NN2c2cc(Cl)cc(Cl)c2)cc1` (configuration not stated), for which the growth is 101% with RPMI-8226 leukemia; 97.4% in the assay on OVCAR-8 ovarian; 94.2% with OVCAR-5 ovarian; 102% with OVCAR-4 ovarian; 87.8% in the assay on IGROV1 ovarian; 102% in the assay with OVCAR-3 ovarian. The values for the growth in the assay with HS 578T breast, in the assay with NCI/ADR-RES ovarian and with T-47D breast were 68.3%, 105% and 94.5%, respectively.
`Fc1cccc(COc2ccc(Nc3ncnc4onc(-c5ccccc5)c34)cc2)c1`: the growth with RPMI-8226 leukemia is 12.5%; in the assay on OVCAR-8 ovarian it was 29.2%; in the assay on OVCAR-5 ovarian, 9.86% (active); in the assay with OVCAR-4 ovarian it was 43.3%; in the assay with IGROV1 ovarian, 24.5%; with OVCAR-3 ovarian, 0.458% (active). Further, the results for the growth in the assay on HS 578T breast, with NCI/ADR-RES ovarian and in the assay on T-47D breast were -16.7% (active), 46.5% and 45.4%, respectively.
With `CC1=NCC2NC(=O)NC(C)=C12` (configuration not stated), the growth with RPMI-8226 leukemia is 100%; with OVCAR-8 ovarian, 105%; in the assay with OVCAR-5 ovarian it was 97.4%; in the assay on OVCAR-4 ovarian it was 106%; with IGROV1 ovarian it was 97%; in the assay on OVCAR-3 ovarian, 105%. In addition, the figures for the growth with HS 578T breast, in the assay on NCI/ADR-RES ovarian and in the assay on T-47D breast were 93.6%, 106% and 113%, respectively.
Regarding `CC(=O)c1ccc(Nc2nc(NCCO)nc(Nc3ccc(Cl)cc3)n2)cc1`, the growth in the assay on RPMI-8226 leukemia is 89.5%; in the assay with OVCAR-8 ovarian, 93.4%; in the assay on OVCAR-5 ovarian, 96.1%; in the assay on OVCAR-4 ovarian, 95.7%; in the assay on IGROV1 ovarian, 98.7%; in the assay on OVCAR-3 ovarian it was 95.5%. For the same compound, the results for the growth in the assay with HS 578T breast, in the assay on NCI/ADR-RES ovarian and in the assay with T-47D breast were 87.2%, 91.9% and 79.9%, respectively.
In the case of `O=C(c1nc2ccccc2[nH]1)C1C(c2ccc([N+](=O)[O-])cc2)C2CC3CCCCC3N2[C@@]12C(=O)Nc1cc(Cl)ccc12` (some centres not stated), the growth with RPMI-8226 leukemia is 6.29% (active); with OVCAR-8 ovarian, 35%; with OVCAR-5 ovarian, 46.3%; with OVCAR-4 ovarian, 20.6%; in the assay with IGROV1 ovarian it was 24.9%; in the assay with OVCAR-3 ovarian it was 29.6%. Moreover, the growth in the assay on HS 578T breast was 54.6%; in the assay with NCI/ADR-RES ovarian, 29.2%; with T-47D breast, 28.8%.
For `O=C(/C=C/c1ccc(C(F)(F)F)cc1)c1ccc(Nc2nc(NCCO)nc(Nc3ccc(Cl)cc3)n2)cc1`, the growth in the assay with RPMI-8226 leukemia is 6.67% (active); in the assay on OVCAR-8 ovarian, 52.6%; in the assay on OVCAR-5 ovarian, 97.3%; with OVCAR-4 ovarian, 42.2%; in the assay with IGROV1 ovarian, 83.5%; in the assay with OVCAR-3 ovarian, 27.1%. The growth in the assay on HS 578T breast was 72.4%; with NCI/ADR-RES ovarian, 78.7%; in the assay on T-47D breast, 24.2%.
Turning to `COc1ccccc1C1=C(Br)C(=O)c2nc(C)ccc2C1=O`, the growth with RPMI-8226 leukemia was 104%; with OVCAR-8 ovarian it was 96.8%; with OVCAR-5 ovarian it was 110%; in the assay on OVCAR-4 ovarian it was 97.8%; in the assay with IGROV1 ovarian, 97.3%; in the assay with OVCAR-3 ovarian, 81%. In addition, the growth in the assay on HS 578T breast was 104%; with NCI/ADR-RES ovarian, 107%; in the assay on T-47D breast, 69.6%.
For `Cc1sc2ncn(CC(=O)Nc3ccc(S(N)(=O)=O)cc3)c(=O)c2c1C`, the growth is 106% in the assay with RPMI-8226 leukemia; 96.5% in the assay on OVCAR-8 ovarian; 99.2% in the assay on OVCAR-5 ovarian; 108% with OVCAR-4 ovarian; 102% in the assay on IGROV1 ovarian; 108% in the assay with OVCAR-3 ovarian. For the same compound, the figures for the growth in the assay on HS 578T breast, in the assay with NCI/ADR-RES ovarian and with T-47D breast were 95.8%, 105% and 96.5%, respectively.
Turning to `COc1cc(/C=C2\Oc3cc(OCCCN4CCCC4)ccc3C2=O)cc(OC)c1`, the growth is 49.4% with RPMI-8226 leukemia; 56.4% in the assay with OVCAR-8 ovarian; 89.4% with OVCAR-5 ovarian; 75.2% with OVCAR-4 ovarian; 51% in the assay on IGROV1 ovarian; -34.6% (active) with OVCAR-3 ovarian. Moreover, the values for the growth in the assay on HS 578T breast, with NCI/ADR-RES ovarian and with T-47D breast were 70.2%, 80.8% and 88.8%, respectively.
On to `CCCCN1CCN(c2ccc3nc(-c4ccc5nc(-c6ccc(C(F)(F)F)cc6)[nH]c5c4)[nH]c3c2)CC1`, for which the growth in the assay on RPMI-8226 leukemia was -35.3% (active); in the assay on OVCAR-8 ovarian it was -40.5% (active); with OVCAR-5 ovarian it was -89.2% (active); in the assay with OVCAR-4 ovarian, -84.2% (active); in the assay on IGROV1 ovarian, -82.3% (active); in the assay with OVCAR-3 ovarian, -96.7% (active). Moreover, the growth in the assay on HS 578T breast is -64.3% (active); in the assay on NCI/ADR-RES ovarian, 54.8%; with T-47D breast, -37.3% (active).
In the case of `CC(C)Cn1c2c(c(=S)[nH]c1=O)CCC2`, the growth is 99.2% in the assay with RPMI-8226 leukemia; 101% in the assay with OVCAR-8 ovarian; 99.5% in the assay with OVCAR-5 ovarian; 101% in the assay with OVCAR-4 ovarian; 103% in the assay on IGROV1 ovarian; 111% in the assay on OVCAR-3 ovarian. For the same compound, the growth in the assay with HS 578T breast is 102%; with NCI/ADR-RES ovarian, 106%; with T-47D breast, 111%.
Take `CCCCC1CCc2cccc3c(SCC(=O)N(C)c4ccc(Cl)cc4)cc[n+]1c23` (configuration not stated): the growth is 110% with RPMI-8226 leukemia; 113% with OVCAR-8 ovarian; 116% in the assay with OVCAR-5 ovarian; 107% in the assay on OVCAR-4 ovarian; 121% with IGROV1 ovarian; 108% in the assay on OVCAR-3 ovarian. Also, the growth was 116% in the assay with HS 578T breast, 110% in the assay on NCI/ADR-RES ovarian and 104% in the assay on T-47D breast.
`Nc1nc(-c2ccccc2Br)nn1-c1nc2ccccc2s1`: the growth is 102% with RPMI-8226 leukemia; 97.6% with OVCAR-8 ovarian; 98% in the assay on OVCAR-5 ovarian; 101% in the assay with OVCAR-4 ovarian; 101% in the assay on IGROV1 ovarian; 108% in the assay on OVCAR-3 ovarian. The results for the growth with HS 578T breast, in the assay on NCI/ADR-RES ovarian and in the assay on T-47D breast were 104%, 105% and 105%, respectively.
Turning to `COc1cc(C=C2C(=O)N(C)C(=O)N(C)C2=O)cc(CN2CCCCC2)c1O`, the growth was 104% in the assay with RPMI-8226 leukemia; 105% with OVCAR-8 ovarian; 96.9% with OVCAR-5 ovarian; 103% in the assay on OVCAR-4 ovarian; 104% in the assay on IGROV1 ovarian; 105% in the assay on OVCAR-3 ovarian. For the same compound, the growth in the assay with HS 578T breast was 96%; in the assay on NCI/ADR-RES ovarian, 105%; in the assay with T-47D breast it was 90.2%.
Regarding `CC(=O)c1ccc(NC(=O)Nc2ccc(S(=O)(=O)Nc3ccc(Cl)nn3)cc2)cc1`, the growth in the assay on RPMI-8226 leukemia is 108%; in the assay on OVCAR-8 ovarian, 98.7%; in the assay with OVCAR-5 ovarian, 95.3%; in the assay on OVCAR-4 ovarian, 110%; in the assay on IGROV1 ovarian, 99.5%; with OVCAR-3 ovarian it was 108%. Further, the growth in the assay on HS 578T breast is 98.4%; with NCI/ADR-RES ovarian, 103%; with T-47D breast it was 101%.
For the compound `Cc1cccc2c(=O)c3c(sc12)c(N1CCNCC1)nc1ccccc13`, the growth in the assay on RPMI-8226 leukemia is 7.41% (active); in the assay on OVCAR-8 ovarian, 83.9%; in the assay with OVCAR-5 ovarian, 90.2%; in the assay with OVCAR-4 ovarian, 73.9%; with IGROV1 ovarian, 33.6%; in the assay with OVCAR-3 ovarian, 63.7%. The values for the growth in the assay with HS 578T breast, in the assay on NCI/ADR-RES ovarian and in the assay on T-47D breast were 73%, 83.1% and 86.9%, respectively.
On to `NCCOc1ncccc1/C=C1\c2ccccc2-c2ccc([N+](=O)[O-])cc21`, for which the growth with RPMI-8226 leukemia was -21.5% (active); in the assay on OVCAR-8 ovarian it was -13% (active); in the assay with OVCAR-5 ovarian it was -72.8% (active); in the assay with OVCAR-4 ovarian it was -69.2% (active); in the assay with IGROV1 ovarian, -80.2% (active); in the assay on OVCAR-3 ovarian, -77.7% (active). In addition, the growth was -5.23% (active) with HS 578T breast, -45.4% (active) with NCI/ADR-RES ovarian and -30.4% (active) with T-47D breast.
As for `C[C@@H](C(=O)NCCCC#Cc1cnc(Nc2ccc(C#N)cc2)nc1NC1CC1)N(C)C(=O)/C=C/CN(C)C`, the growth with RPMI-8226 leukemia is 14.9%; with OVCAR-8 ovarian, 55.9%; with OVCAR-5 ovarian it was 66.3%; in the assay on OVCAR-4 ovarian, 38.7%; in the assay on IGROV1 ovarian, 41.1%; in the assay with OVCAR-3 ovarian it was 29.3%. The growth in the assay on HS 578T breast is 59%; with NCI/ADR-RES ovarian, 78.2%; in the assay with T-47D breast it was 54.9%.
